The text below walks through data of PubChem BioAssay AID463173 (ICCB-Longwood Screening Facility, Harvard Medical School, 2010).

Each structure is given as a SMILES string. Among all 52,000 compounds or so, about 4,300 (8.3%) were called active. Many of the other results were omitted from the sample, so actives are more common in it than they were. Values without a mark were called inactive. No stated cut-off is given here; in the data, active means survival mostly below about 52% (no sharp cut-off); inactive means mostly above about 56%.

In the assay the test system is DeltatarO mutant. Kind of assay: growth inhibition of S. aureus wild type versus tarO mutant, primary screen, teichoic acid synthesis inhibitors, RN4220, OD600 (AID 463173). The conditions noted are these: OD600, 18 h, stronger effect = lower value, screened at 18.75 µg/mL (by protocol).
`COC(=O)c1ccc(CSc2nc3c(c(=O)[nH]2)CCC3)cc1`: the survival is 85%.
Consider `Cc1ccc2nc(-c3ccc(Cl)c(NC(=O)c4cccc([N+](=O)[O-])c4C)c3)oc2c1`, for which the survival was 126%.
With `COc1ccccc1NC(=O)c1oc2ccccc2c1NC(=O)c1c(F)cccc1F` the figure was 51%; with `CCOC(=O)c1c(-c2ccccc2)csc1NC(=O)c1cc(-c2ccc(F)cc2)on1`, 66%.
As to `COc1ccc(OC)c(CCNC(=O)c2cc3c(-c4ccccc4F)nn(C)c3s2)c1`, the survival is 54%.
With `Cc1cc2c(cc3c(SCc4cccc(Cl)c4)nnc(C)n32)o1` the figure was 56%; with `CCOC(=O)c1ccccc1NC(=O)c1sc2ccccc2c1Cl`, 36% (active); with `O=C(Nc1sc2c(c1C(=O)NCC1CCCO1)CCCC2)c1cc(=O)c2ccccc2o1` (stereo not drawn), 50%.
With `CCCOc1ccc(C2C(=O)N(C3CCCCCC3)CC(=O)N2CCC2=CCCCC2)cc1OC` (stereo not drawn) the figure was 119%; with `Nc1ncc(Cc2ccccc2)s1`, 75%.
Regarding `CCOC(=O)c1c(-c2ccc(C)cc2)csc1NC(=O)c1nc(SC(C)C)ncc1Cl`, the survival is 61%.
Then `Cc1cccc(C)c1NC(=O)C1CCN(S(=O)(=O)c2cccc3nsnc23)CC1`, with 89%.
As to `CC1CCN(c2ccc(NC(=O)c3cccc(Cl)c3)cc2C(=O)O)CC1`, the survival was 87%.
For the compound `COCCN1C(=O)c2[nH]nc(-c3c(C)cc(C)cc3O)c2C1c1cccc(O)c1` (stereo not drawn), the survival was 57%.
With `Cc1ccc(N2CCN(S(=O)(=O)c3nnc(NC(=O)c4ccccc4)s3)CC2)cc1` the figure was 57%; with `O=C(NCn1nc(-c2ccccc2)nc1-c1ccccc1)c1cccnc1`, 67%; with `CCN(CC)c1nn2c(=O)c(C(=O)NCc3ccc(OC)cc3OC)cnc2s1`, 75%.
Then `COc1ccc(CCNC(=O)CCn2c(=O)c3ccccc3n(Cc3ccccc3C)c2=O)cc1OC`, with 86%.
Turning to `Cc1cccc(Cn2c(=O)n3nc(-c4ccccc4)nc3c3ccccc32)c1`, the survival is -16% (active).
With `CCc1ccc(-n2nc(C)c3c(C(=O)Nc4cc(OC)cc(OC)c4)cc(C)nc32)cc1` the figure was 102%.
`CSc1nc2sc3c(c2c(=O)n1-c1ccccc1)CCC(C(C)(C)C)C3` (stereo not drawn): the survival is 18% (active).
Regarding `COc1ccccc1N1CCN(C(=O)c2cc(S(=O)(=O)N3CCC(C)CC3)cn2C)CC1`, the survival was 32% (active).
With `O=C(c1cn(CCOc2ccccc2F)c2ccccc12)C1CCCCC1` the figure was -2% (active); with `COc1ccc(CNC(=O)Cc2c(C)c3cc4c(C)coc4c(C)c3oc2=O)cc1OC`, 67%.
As to `O=C1C(c2ccc(C(F)(F)F)cc2)=C(Nc2ccc(Cl)cc2)c2ccccc21`, the survival is 63%.
With `CCOC(=O)c1cnc2ccc(OCC)cc2c1NCCc1ccc(OC)c(OC)c1` the figure was 116%; with `CCCCN(C)CCNC(=O)c1ccc2c(c1)NC(=O)CN2`, 71%.
Then `NC(=O)c1c(NC(=O)CS(=O)(=O)c2ccc(Cl)cc2)sc2c1CCCCC2`, with 82%; and `O=C(Nc1ccc(Br)cc1)c1cccc(C(=O)Nc2ccc(Br)cc2)c1`, with 72%.
With `CC(C)c1cccc(C(C)C)c1NS(=O)(=O)c1cccs1` the figure was 41% (active).
`CCC(=O)n1nc(-c2ccccc2)nc1N`: the survival is 104%.
For the compound `Nc1nonc1-c1nc2ccccc2n1Cc1cccc(Cl)c1`, the survival was 80%.
Take `CCOC(=O)N1CCc2c(sc3c2c(=O)n(Cc2ccccc2)c(=O)n3CC(=O)Nc2cccc(CC)c2)C1`: the survival is 71%.
With `O=C1C=CC(=O)C(c2ccc(Cl)cc2)=C1` the figure was 66%; with `COc1ccc(NC(=O)c2c(C)oc3ccc(O)c(CN4CCCC(C)C4)c23)cc1` (stereo not drawn), 87%.
With `CCc1ccccc1N1C(=O)N(CC(=O)c2ccc(Cl)cc2)c2ccccc2S1(=O)=O` the figure was 82%.
For `O=C(O)c1c2c(nc3ccc(F)cc13)CCCC2`, the survival was 89%.
On to `COc1ccc(CNC(=O)c2nc(SC(C)C)ncc2Cl)cc1`, for which the survival was 114%.
On to `CCc1ccc(CNC(=O)CCCN2C(=O)CCn3nc(-c4cccn4C)cc32)cc1`, for which the survival is 72%.
Then `Cc1ccc(-n2c(=O)c3c(cnn3C)n(CC(=O)Nc3cccc(C)c3)c2=O)cc1`, with 64%.
Then `CCc1ccc(S(=O)(=O)Nc2ccc3oc(C)c(C(=O)OCCOC)c3c2)cc1`, with 32% (active); and `COc1cccc([C@H]2Nc3ccc(S(=O)(=O)Nc4cc(C)ccc4C)cc3[C@H]3C=CC[C@H]32)c1`, with 52%.
With `CCn1c2ccccc2c2cc(CN3CCN(Cc4cccc(Cl)c4)CC3)ccc21` the figure was -1% (active); with `CCOc1ccc(S(=O)(=O)NCCc2sc3nc(-c4ccc(C)cc4)nn3c2C)cc1`, 109%; with `CC1Cc2ccccc2N1C(=O)CSc1nnnn1Cc1ccccc1` (stereo not drawn), 91%.
As for `CCOc1ccc(NC(=O)C2CC(=O)NC(=Nc3ccc(Cl)c(Cl)c3)S2)cc1` (stereo not drawn), the survival was 72%.
Turning to `Cc1cccc(Cn2c(SCc3ccc(C(=O)NCc4ccccc4F)cc3)nc3cccnc32)c1`, the survival is 98%.
With `Cc1cccc(Cn2nnc3c(=O)[nH]c(C4CCCN(C(=O)c5ccc(C(C)(C)C)cc5)C4)nc32)c1` (stereo not drawn) the figure was 18% (active); with `N#CCCn1cc(CO)c(-c2ccccc2)n1`, 95%; with `O=C(NCCc1ccc(Cl)cc1)C(=O)NCC(c1ccc2c(c1)OCO2)N1CCOCC1` (stereo not drawn), 117%.
As for `Cc1ccc2nc(-c3cccs3)c(Nc3c(C)cccc3C)n2c1`, the survival is 35% (active).
`CCS(=O)(=O)N1CCc2cc(C(=O)Nc3ccc(C(=O)OC)cc3)ccc21`: the survival was 49%.
As for `COc1ccc(-n2ccnc(NCCc3ccc(S(N)(=O)=O)cc3)c2=O)cc1`, the survival was 66%.
With `CCS(=O)(=O)c1ncc(Cl)c(C(=O)N(Cc2ccccc2)c2ccc(OC)cc2)n1` the figure was 36% (active).
Turning to `CCOC(=O)c1cnc2ccc(C)cc2c1Nc1ccc(N(CC)CC)cc1`, the survival is -5% (active).
With `COc1cccc(NC(=O)C2CCN(c3ccc(Sc4ccc(C)cc4)nn3)CC2)c1` the figure was 49%; with `Cc1ccc(C(=O)c2cn(Cc3ccc(F)cc3)c3nc(C)ccc3c2=O)cc1`, 85%; with `CCN1CCN(c2cc(C)c3cc(NC(=O)/C=C/c4cccc(Cl)c4)ccc3n2)CC1`, 44% (active).
